SARS 3CLpro inh: SARS-CoV 3CLpro protease inhibitors, primary screen, biochemical, quenched FRET; Replicase polyprotein 1ab (Severe acute respiratory syndrome coronavirus), P0C6X7; recombinant SARS-CoV 3CLpro, quenched FRET peptide cleavage; inhibition, % at 6 µM; actives 0.14% (n = 290,000); in the data active means inhibition above about 12%
CCHF vOTU inh-1: CCHFV vOTU protease inhibitors, primary screen, biochemical, Pep-AMC substrate, fluorescence | AID 651958, 2012 | actives 0.55% (n = 370,000) | Crimean-Congo hemorrhagic fever virus L polyprotein viral ovarian tumor (vOTU) protease … | inhibition, % at 11.5 µM; further: 0% = vehicle wells with enzyme and 100% = no enzyme wells
PrPC TRFRET: inhibitors of human cell surface prion protein PrPC, primary screen, cell-based, TR-FRET; actives 0.43% (n = 370,000); Major prion protein (Homo sapiens), P04156; TR-FRET read-out; inhibition, % at 13.8 µM; AID 720596, 2013; in the data active means inhibition above about 24%; further: 0% = median of the test wells and 100% = reference compound wells
PrP UTR inh: inhibition of PrP 5' UTR reporter expression; cell-based PrP 5' UTR mRNA reporter, plate reader; inhibition, % (no concentration beside the values); actives 0.35% (n = 340,000); in the data active means inhibition above about 52%; further: 0 = median of the neutral control wells
CCHF vOTU inh-2: CCHFV vOTU protease inhibitors, confirmation, biochemical, Pep-AMC substrate, fluorescence | shares compounds with CCHF vOTU inh-1 | Recombinant CCHFV vOTU | inhibition, % at 11.5 µM | actives 17% (n = 1,900) | AID 686976, 2013
* marks the source's active call; other numbers are inactive results; / = no result given. This is a sample that favours compounds with a hit; in the whole collection about 1.3% have one here. Unless noted, no stated cut-off is given here; in the data, active means inhibition above about 30%; inactive means the rest.

SMILES	SARS 3CLpro inh	CCHF vOTU inh-1	PrPC TRFRET	PrP UTR inh	CCHF vOTU inh-2
O=C1OCCN1/N=C/c1ccc([N+](=O)[O-])o1	-2	35*	-42	-8	0
O=C(O)CCN(CCC(=O)O)c1ccccc1	2	1	-3	-23	/
CCCCSc1nc2c([nH]1)c(=S)n(C)c(=O)n2C	/	4	-1	-18	/
O=c1oc2ccccc2c(N2CCOCC2)c1[N+](=O)[O-]	9	8	-11	3	/
Nc1nonc1-c1noc(-c2ccccc2)n1	-3	-11	0	-30	/
CCN1C(=O)[C@H]2[C@@H](c3ccc(OC)cc3)N[C@]3(CCCN(Cc4cccn4C)C3=O)[C@H]2C1=O	/	30*	3	/	-2
Cc1n[nH]c(C)c1S(=O)(=O)N1CCN(S(=O)(=O)c2cccc(F)c2)CC1	/	12	4	-29	/
COc1ccccc1NC(=O)COC(=O)c1ccc([N+](=O)[O-])s1	5	80*	-31	-16	100*
COC(=O)[C@]12C[C@H](CC(=O)NCCCCc3ccccc3)C(=O)N(CCC3=CCCCC3)C1=C[C@H](C(C)C)O[C@@H]2C1CC1	/	37*	10	/	2
C=CCN1C=CC(=C/C=C(/C#N)C(=O)OCC)C=C1	3	38*	-54	-66	30*
COc1ccc2[nH]c3c(Cl)ncnc3c2c1	2	-8	1	-15	/
Cc1cc(C(=O)N/N=C2\CC(=O)c3ccccc32)c(C)n1-c1ccc(F)cc1	-3	61*	-4	-14	19
COc1ccc(C(=O)Nc2cc(C)on2)c(OC)c1	1	3	-1	-50	/
CC(=O)NC(c1ccco1)c1ccc2cccnc2c1O (stereo unspecified)	5	/	/	18	/
COc1ccc(S(=O)(=O)Nc2cc(Sc3ncn[nH]3)c(O)c3ccccc23)cc1	6	107*	57*	/	99*
COc1ccc(CC(=O)OCC(=O)Nc2cc(S(=O)(=O)N3CCOCC3)ccc2N2CCCC2)cc1	2	-2	3	-13	/
Cc1ccc(C)c(S(=O)(=O)NC(C)C(=O)NCc2ccccn2)c1 (stereo unspecified)	3	3	7	-14	/
CCOC(=O)Nc1ccc(C)cc1NC(=O)OCC	-1	-2	6	-15	/
CCCCNc1ccc(C(CC(N)=O)NC(=O)c2ccccc2)cc1[N+](=O)[O-] (stereo unspecified)	/	5	-17	-16	/
Cc1cc(C)c(C)c(OCC(=O)NCC2CCCO2)c1 (stereo unspecified)	0	33*	3	-29	-14
CN(C(=S)Nc1ccccc1)c1ccccc1	-1	1	7	-14	/
CC(=O)N(/N=C1\Sc2ccccc2C1=O)c1ccccc1C	7	47*	7	-63	38*
CCOC(=O)CC1(C)Oc2ccccc2N1S(=O)(=O)c1ccc(C)cc1 (stereo unspecified)	/	30*	13	/	-23
COc1ccc(CC(=O)OCC(=O)N2c3ccccc3CC2C)cc1OC (stereo unspecified)	/	0	-1	/	/
CCOC(=O)N1CCN(c2ccc(C(C)=O)cc2F)CC1C (stereo unspecified)	1	31*	12	-24	-3
SMILES	SARS 3CLpro inh	CCHF vOTU inh-1	PrPC TRFRET	PrP UTR inh	CCHF vOTU inh-2
O=[N+]([O-])c1ccc(O)c2ncccc12	4	47*	-36	-21	23
O=C(Cc1ccc(Cl)cc1)Nc1ccccc1Sc1ccccc1	-2	-4	4	-24	/
Cc1ccc(NC(=O)c2c(C(F)(F)F)nn(C)c2SCc2ccc(Cl)cc2)cc1C	5	10	11	9	/
Cc1sc(NC(=S)NC(=O)c2ccco2)c(C(N)=O)c1C	2	0	3	-34	/
Cc1sc2nc(CSc3nnc(Cc4cccs4)n3C3CCCCC3)[nH]c(=O)c2c1C	-4	12	-2	-16	/
CCc1nnc(NC(=O)CSc2nnc(-c3ccccc3O)o2)s1	0	-15	1	-24	/
O=C(Nc1ccc(F)cc1)c1ccccc1Oc1ccc(C(F)(F)F)cc1[N+](=O)[O-]	2	31*	4	-16	-5
COc1ccc(C(O)c2nc(-c3ccc4ccccc4c3)cs2)cc1 (stereo unspecified)	/	39*	12	/	-21
O=C(NCCCn1ccnc1)c1noc2c1CCc1ccccc1-2	-2	39*	7	-37	22
COc1cccc(C(C[N+](=O)[O-])c2c(C)[nH]n(-c3ccccc3)c2=O)c1 (stereo unspecified)	4	17	5	-17	/
CCN(CC)c1nc(N)c2c(N)n(-c3ccccc3C)c(=S)c(C#N)c2c1C#N	-2	34*	11	9	39*
CCCCCCCCN1C(=O)[C@@H](CC(=O)NCc2ccc(C)o2)C[C@@]2(C(=O)OC)C1=C[C@H](C(C)C)O[C@@H]2C1CC1	/	30*	-2	/	27
Cc1sc2nc(SCc3nnc(-c4cccs4)o3)n(C3CCCC3)c(=O)c2c1C	4	31*	-1	-7	-2
O=C(O)CC1S/C(=N/N=C/c2ccc(-c3ccccc3[N+](=O)[O-])o2)NC1=O (stereo unspecified)	4	36*	-4	-33	8
CC1CCc2sc(C(=O)N(C)CC(=O)Nc3cccc(F)c3)cc2C1 (stereo unspecified)	-2	30*	7	-62	-5
Cc1nn(Cc2ccc(Cl)cc2)c(C)c1NC(=O)CSc1n[nH]c(C)c1[N+](=O)[O-]	1	9	2	-7	/
COC(=O)c1c(C)oc2c1cc(NS(=O)(=O)c1ccc(C(=O)O)cc1)c1ccccc12	2	38*	-9	-33	-8
COc1ccc2c(c1)[C@H]1[C@H](CO2)[C@H](c2ccccc2)[C@@]2(C)C(=O)N[C@H](C)C(=O)N12	/	-4	-3	3	/
CN(C)S(=O)(=O)Oc1cccc(C(=O)Nc2ccc(Cl)c(Cl)c2)c1	4	6	23	-110	/
N#Cc1cc([N+](=O)[O-])ccc1NC(=O)CSc1n[nH]c(=O)n1C1CC1	/	32*	-36	-5	-15
COc1cc(CN2CC=C(c3ccc(F)cc3)CC2)cc(OC)c1	9	-5	-8	1	/
O=C1CC(N2CCOCC2)=NN1c1ccc([N+](=O)[O-])cc1	5	104*	-2	-105	2
O=C(CCC(=O)N1CCOc2ccccc21)N1CCOCC1	2	-3	-5	-3	/
O=C(Nc1cccnc1)OC1CCCC1	0	-25	-2	-21	/
CCC/C(C)=C/c1ccc(CC)cn1	2	0	1	-27	/

Screening results from PubChem BioAssay.
